# Source: PubChem
# Only some compounds are listed: those with a hit (about 12% of all), similar ones and a draw of the others.
# JMJD2A Tudor: JMJD2A Tudor domain (human) inhibition; 390,000 compounds, 4.4% hits; Potency, µM (highest dose often 114 µM), for the others: at the top dose activity change, negative = inhibition, usual class: inhibitors; AID 504339; O75164; AlphaScreen JMJD2A-Tudor / H3K4me3 peptide binding; note: % is set by controls: 0 for no effect and ±100 for the full control effect; nearly all actives have a fitted effect of over 50% in size
# BAZ2B block: inhibitors of human BAZ2B bromodomain | Potency, µM (highest dose often 114 µM), inactives show at the top dose activity change, negative = inhibition, actives largely listed as inhibitors | AlphaScreen BAZ2B-H3K14Ac peptide displacement | 360,000 compounds, 4.4% hits | AID 504333 | Q9UIF8; note: % is set by controls: 0 for no effect and ±100 for the full control effect; nearly all actives have a fitted effect of over 60% in size
# Target sequence (Q9UIF8 whole entry, looked up): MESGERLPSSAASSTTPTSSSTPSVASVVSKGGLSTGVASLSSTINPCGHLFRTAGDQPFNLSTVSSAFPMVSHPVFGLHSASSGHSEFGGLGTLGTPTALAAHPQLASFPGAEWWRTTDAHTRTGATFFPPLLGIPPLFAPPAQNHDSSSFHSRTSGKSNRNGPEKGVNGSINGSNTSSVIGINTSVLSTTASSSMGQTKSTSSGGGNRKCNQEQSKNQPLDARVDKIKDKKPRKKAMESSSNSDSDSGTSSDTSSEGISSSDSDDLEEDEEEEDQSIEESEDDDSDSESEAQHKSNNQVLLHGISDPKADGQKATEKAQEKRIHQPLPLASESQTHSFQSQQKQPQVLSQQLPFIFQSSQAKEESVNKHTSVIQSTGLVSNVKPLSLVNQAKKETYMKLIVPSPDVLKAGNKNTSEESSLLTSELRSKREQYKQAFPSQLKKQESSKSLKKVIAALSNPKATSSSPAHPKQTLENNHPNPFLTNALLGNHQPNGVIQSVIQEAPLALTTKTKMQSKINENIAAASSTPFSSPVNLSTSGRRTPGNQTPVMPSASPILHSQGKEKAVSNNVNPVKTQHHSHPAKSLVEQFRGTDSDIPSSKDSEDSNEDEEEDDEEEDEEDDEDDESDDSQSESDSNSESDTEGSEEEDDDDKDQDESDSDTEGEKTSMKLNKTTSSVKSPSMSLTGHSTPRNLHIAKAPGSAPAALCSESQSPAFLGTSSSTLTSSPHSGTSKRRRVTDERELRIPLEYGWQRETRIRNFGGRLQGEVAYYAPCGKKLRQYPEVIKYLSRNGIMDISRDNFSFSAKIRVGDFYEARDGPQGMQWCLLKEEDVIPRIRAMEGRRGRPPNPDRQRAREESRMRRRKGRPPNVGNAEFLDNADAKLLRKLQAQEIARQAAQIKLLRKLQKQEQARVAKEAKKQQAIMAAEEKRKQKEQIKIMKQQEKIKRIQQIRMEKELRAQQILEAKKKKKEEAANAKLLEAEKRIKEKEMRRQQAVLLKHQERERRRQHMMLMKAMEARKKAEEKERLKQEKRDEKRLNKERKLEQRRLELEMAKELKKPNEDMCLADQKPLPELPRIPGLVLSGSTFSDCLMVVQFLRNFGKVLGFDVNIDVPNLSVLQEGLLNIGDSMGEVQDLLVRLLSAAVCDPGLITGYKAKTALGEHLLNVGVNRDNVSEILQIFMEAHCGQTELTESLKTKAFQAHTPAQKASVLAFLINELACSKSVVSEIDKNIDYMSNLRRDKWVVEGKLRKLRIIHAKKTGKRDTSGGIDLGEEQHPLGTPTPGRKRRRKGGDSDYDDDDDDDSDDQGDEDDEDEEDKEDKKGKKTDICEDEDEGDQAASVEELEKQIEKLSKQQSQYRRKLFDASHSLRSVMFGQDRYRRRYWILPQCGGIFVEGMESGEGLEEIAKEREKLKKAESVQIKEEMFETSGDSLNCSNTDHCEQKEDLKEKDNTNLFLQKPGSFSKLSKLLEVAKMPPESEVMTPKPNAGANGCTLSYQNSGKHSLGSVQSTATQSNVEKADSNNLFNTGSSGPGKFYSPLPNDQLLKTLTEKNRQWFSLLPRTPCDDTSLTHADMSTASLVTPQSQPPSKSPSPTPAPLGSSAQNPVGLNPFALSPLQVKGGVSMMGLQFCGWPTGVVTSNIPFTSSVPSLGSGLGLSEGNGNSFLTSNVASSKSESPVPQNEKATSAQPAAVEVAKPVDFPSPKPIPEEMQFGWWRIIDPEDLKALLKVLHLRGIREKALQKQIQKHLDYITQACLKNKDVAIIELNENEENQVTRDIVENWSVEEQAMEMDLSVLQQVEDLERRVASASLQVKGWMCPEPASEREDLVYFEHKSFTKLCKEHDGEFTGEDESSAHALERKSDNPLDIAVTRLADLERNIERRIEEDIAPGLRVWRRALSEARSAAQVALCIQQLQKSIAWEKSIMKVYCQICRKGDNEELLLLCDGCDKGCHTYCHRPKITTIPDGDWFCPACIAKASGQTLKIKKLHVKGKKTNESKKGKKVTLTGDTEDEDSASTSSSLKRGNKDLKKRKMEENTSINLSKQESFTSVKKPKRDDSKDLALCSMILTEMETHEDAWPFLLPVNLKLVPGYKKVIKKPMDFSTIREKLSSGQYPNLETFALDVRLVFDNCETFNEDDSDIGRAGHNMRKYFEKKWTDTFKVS
#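 Inhibition is scored as reduced AlphaScreen emission. The BAZ2B/b-H3(5-23)K14Ac complex (50 nM each) in PBS pH 7.4, 0.01% Tween-20 meets compound (up to 110 uM) for 30 min at RT before bead addition.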
# Sfp inh: Sfp phosphopantetheinyl transferase inhibition; Q9F4F7; Biochemical Sfp PPTase activity, qHTS; Potency, µM, for inactives: largest response in the series, negative = inhibition, hits mostly inhibitors; 310,000 compounds, 3.5% hits;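 note: the enzyme is Sfp with the accession as filed and its product quenches rhodamine fluorescence; 0% = enzyme reaction without inhibitor and -100% = no enzyme wells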
#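 Fluorescence-quenching assay with 15 nM Sfp, 5 uM rhodamine-CoA and 12.5 uM BHQ-2-labelled ybbR peptide in pH 7.6 Hepes/MgCl2 buffer. Enzyme was pre-incubated with compound for 15 min at room temperature. Rate was taken from the 30-min fluorescence change (525/598 nm).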
# HP1b binding inh: blocks HP1-beta chromodomain binding to methylated histone tails; 390,000 compounds, 0.56% hits; AlphaScreen HP1-beta / biotin-H3K9me3 peptide binding; Potency, µM (top dose mostly 114 µM), inactives show top-dose activity change, negative = inhibition, actives largely listed as inhibitors; P83916; note: nearly all actives have a fitted effect of over 70% in size
#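 HP1-beta protein (50 nM final) preincubated 30 min at room temperature with biotinylated H3(1-18)K9me3 peptide (50 nM) in PBS pH 7.4, 0.01% Tween-20, then compound added for 30 min. AlphaScreen streptavidin donor/nickel chelate acceptor beads (10 ug/mL final), 30 min dark, luminescence read.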
# G9a block: blocks human histone lysine methyltransferase G9a; Q96KQ7; G9a H3K9 monomethylation, AlphaScreen, 2 h; Potency, µM (highest dose often 102 µM), inactives show at the top dose activity, negative = inhibition, actives largely listed as inhibitors; 350,000 compounds, 8.8% hits; AID 504332; note: % is set by controls: 0 for no effect and ±100 for the full control effect; nearly all actives have a fitted effect of over 75% in size
#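 Quantitative HTS format: methyltransferase activity on a biotin-tagged H3K9 peptide is measured by AlphaScreen, using a rabbit anti-monomethyl-H3K9 antibody with streptavidin donor and anti-IgG acceptor beads. Final levels are 20 nM enzyme, 500 nM peptide, 20 uM SAM; 2 h RT.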
# The depositor's hits bear a star; ? = inconclusive; . = no result given; [ ] = dose if it differs, or a comment. Calls come from the whole dose curve; as a rule, active = well fitted curve in the direction sought with a large enough effect; inconclusive = small, poorly fitted or top-dose-only effect, or another doubt; inactive = no such curve, though single readings can be large; an effect the other way counts as inactive or inconclusive. Potency is the fitted concentration of half-maximal effect.
SMILES,JMJD2A Tudor,BAZ2B block,Sfp inh,HP1b binding inh,G9a block
O=C(CN1C(=O)NC2(CCCCC2)C1=O)N1CCN(S(=O)(=O)c2cccc([N+](=O)[O-])c2)CC1,-9%,-3%,.,23%,4%[59 µM]
Cc1cc(SCC(=O)N(CC(C)C)c2c(N)n(CC(C)C)c(=O)[nH]c2=O)nc2ccccc12,-6%,3%,.,11%,6.3µM*
CCC1CCc2c(sc(N)c2C(N)=O)C1 (configuration not stated),?,.,.,-17%,.
CC1CCCN(C(=O)c2sc3cc([N+](=O)[O-])ccc3c2Cl)C1 (configuration not stated),?,50µM*,-20%,?,40%[0.501 µM]
COc1ccc(S(=O)(=O)c2c(O)c3ccc(C(=O)Nc4ccc(F)cc4)cc3[nH]c2=O)cc1,50µM*,-29%,30%,-1%,5%[59 µM]
O=[N+]([O-])c1cc(/C=N/n2c(-c3ccncc3)n[nH]c2=S)ccc1Cl,?,?,-21%,6%,.
Cc1onc(-c2ccccc2)c1C(=O)Nc1nnc(C(C)(C)C)s1,-7%,0%,13%,33%,?
CC(=O)Nc1ccc(NC(=O)C/C(C)=N/NC(=O)C(=O)Nc2ccc(C)c(Cl)c2)cc1,-1%,-39%,5%,38%,56µM*
Cc1c(CC(=O)O)c(=O)oc2cc(OCc3nn[nH]n3)ccc12,-28%,-7%,-2%,6%,?
O=S(=O)(c1cccc(-c2n[nH]c(=S)n2C2CCCC2)c1)N1CCOCC1,4µM*,.,-10%,12%,10µM*
COc1ccc(-c2nc(SC(CC(=O)NCc3ccccc3)c3ccc(OC)c(OC)c3)n[nH]2)cc1 (configuration not stated),-19%,-20%,7%,15%,45µM*
Cc1ccc(C)c(CN2C(=O)CSc3ccc(C(=O)NCc4ccc(F)cc4)cc32)c1,4%,1%,.,25%,9%[59 µM]
CC(=O)c1c(C)[nH]c(C2=NNC(=NC(C)(C)C)SC2)c1C,-15%,.,22µM*,27%,32µM*
O=C(C1CC1)N1CCN(c2ccc([N+](=O)[O-])cc2-n2cccc2)CC1,?,45µM*,2%,-36%,.
COC(=O)CSc1nnc(CNC(=O)c2ccc(S(=O)(=O)N3CCCCC3)cc2)n1C,-14%,1%,21%,17%,5%
Cc1ccc(-c2cc(C(=O)N3CCN(c4ccccc4O)CC3)c3ccccc3n2)cc1,?,-36%,.,-7%,40µM*
CC1CC(C)CN(CCOc2ccccc2-c2ccccc2)C1 (configuration not stated),13µM*,-36%,-12%,-27%,?
N#CCCn1c(=O)c(-c2ccc(Cl)cc2)nc2cnc(OCc3ccccc3)nc21,.,.,-3%,.,-7%[12.7 µM]
CCN(CC)c1ccc(NC(=O)CCCCCN2C(=O)c3ccccc3C2=O)cc1,25µM*,45µM*,-11%,?,2.5µM*
COc1ccc(NC(=O)/C(C#N)=C/c2ccc(Br)o2)cc1,?,50µM*,?,0%,-43%[12.7 µM]
CN(C)c1ccc(C(=O)NCc2ccc3c(c2)CCN3C(=O)c2ccccc2)cc1,?,10%,.,10%,40%[59 µM]
CCOc1ccccc1NC(=O)/C(C#N)=C/c1c(C)nn(-c2ccccc2)c1Cl,45µM*,-3%,12%,12%,2%[59 µM]
Cc1ccc(O)c(NC2=C(Cl)C(=O)N(Cc3ccccc3)C2=O)c1,4µM*,45µM*,7.1µM*,16µM*,6.3µM*
Cc1nn(-c2ccc(N3CCCCC3)nn2)c(C)c1CCC(=O)NCc1ccc(OC(C)C)cc1,-19%,-13%,.,30%,1%[59 µM]
C=Cc1ccc(CSc2nc(-c3ccccc3Cl)nc3c2Cc2c(CO)cnc(C)c2O3)cc1,-9%,-17%,.,28%,-29%[59 µM]
SMILES,JMJD2A Tudor,BAZ2B block,Sfp inh,HP1b binding inh,G9a block
Cc1cc(C)c2c(CC(=O)N(Cc3ccc(Cl)cc3)Cc3ccco3)coc2c1,-17%,-30%,.,34%,-16%[59 µM]
COc1ccc(Nc2nc(N)nc(CN(C)C3CCCCC3)n2)cc1,45µM*,32µM*,2%,13%,4%
COc1cc2c(cc1OC)C(c1ccccc1O)N(C1CC(=O)N(c3ccccc3)C1=O)CC2 (configuration not stated),-10%,-29%,?,16%,8.9µM*
CNC(=O)CSc1nnc(NC(=O)C2CC(=O)N(c3ccccc3OC)C2)s1 (configuration not stated),-9%,-7%,50µM*,50%,10µM*
Cc1ccc(C(=O)Nc2nc(-c3ccccn3)cs2)o1,50µM*,18µM*,-8%,27%,?
COc1cc(NC(=O)c2ccccc2)c(OC)cc1NC(=O)CN1CCCCC1,-32%,?,10%,-12%,?
COc1ccc(C(=O)OCC(=O)NC(=O)NC2CCCC2)cc1OC,4%,-4%,.,52%,-38%[59 µM]
CCN1/C(=C2/SC(=S)NC2=O)Sc2ccccc21,-24%,-13%,-29%,53%,8.9µM*
COc1ccc(NC(=O)CCS(=O)(=O)c2ccc(OC)cc2)cc1,-4%,-3%,-26%,39%,?
O=C(O)c1cc(-c2ccc(-c3ccc(F)cc3)o2)nc2ccccc12,0%,?,3.5µM*,35%,-101%[59 µM]
Fc1ccc(-c2cn3cc(Cc4ccc(Cl)cc4)sc3n2)cc1,-1%,-14%,.,40%,11%[59 µM]
COc1ccc(C2C(C(=O)/C=C/c3ccco3)=C(O)C(=O)N2CCN2CCOCC2)cc1 (configuration not stated),-34%,79µM*,-30%,17%,?
CCn1c(-c2ccc(C)cc2)n[nH]c1=S,7.9µM*,-24%,?,16%,1.3µM*
CC(=O)c1ccc(NC(=O)CSc2cn[nH]n2)cc1,3%,-4%,11%,42%,?
Brc1ccccc1OCCCCCN1CCOCC1,4.5µM*,56µM*,-28%,?,40µM*
Cc1ccc(-c2cc(C(=O)O)n[nH]2)o1,25µM*,-5%,-6%,14%,-4%[12.7 µM]
CCN(CC)C1=CC2=CC(=C(C#N)C#N)CCC2CC1 (configuration not stated),-15%,-18%,-4%,16%,-26%[59 µM]
O=C(CCCc1nc2ccccc2s1)Nc1ccccc1,-6%,-14%,2%,57%,20%[59 µM]
COc1cc(Nc2ncc3c(n2)CCN(Cc2cc(F)cc(F)c2)C3)cc(OC)c1,-22%,?,.,8%,-28%[59 µM]
CCCCN(CCCC)CCNC(=O)Cn1nc(C)n2c(cc3sccc32)c1=O,-15%,2%,.,9%,5%[59 µM]
CC(=O)c1cccc(NC(=O)CCc2nc3cccnc3n2Cc2cccs2)c1,-30%,-19%,.,15%,-3%[59 µM]
CC1CN(S(=O)(=O)c2cc(C(=O)NCCCN3CCCC3=O)ccc2Cl)CC(C)O1 (configuration not stated),-1%,.,.,39%,.
Cc1ccc(NC(=O)CSc2nc3ccc(NC(=O)c4cccs4)cc3s2)c(C)c1,-6%,-7%,.,32%,-23%[59 µM]
CCOC(=O)c1[nH]c(COC(=O)CCOc2ccccc2OC)c(C(=O)OCC)c1C,6%,8%,2%,54%,?
CCCCC(=O)Nc1ccc(NCc2ccc(C)s2)cc1,?,-35%,5%,-1%,50µM*
COc1ccc2c(c1)[N+](C)(C)C(C)(C)C=C2C,18µM*,-22%,-13%,?,?
